What all share (experiment): yeast three-hybrid, YBZ-1, SC-Leu-His + 0.5 mM 3-AT, 4 days
Holding throughout (settings): tags: N-Gal4 AD-HA kept; label: inside an RPR1-promoter hybrid RNA with tandem MS2 sites; ssRNA

Assay [1] deals with PUM1 PUF domain R4-THP (Homo sapiens, UniProt Q14671 828-1176, N971T;Q975P). Summed up:
(§1)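 The interaction score is the log change in variant frequency from input to selection. Scores were computed in log2 with a pseudocount of 1 for absent variants, using Illumina sequencing of PCR-amplified repeat regions. The input came from four days on SC-Leu and the selection from four days on SC-Leu-His + 0.5 mM 3-AT. The cells were strain YBZ-1 (LexA–MS2 coat fusion, HIS3 reporter) co-expressing Pumilio-1 PUF domain libraries and matching RNA elements from a centromeric plasmid.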

For assay [2], the target named is T1, PUM1 PUF domain R6-CFY (Homo sapiens, UniProt Q14671 828-1176, N1043C;Y1044F;Q1047Y).
T1 sequence: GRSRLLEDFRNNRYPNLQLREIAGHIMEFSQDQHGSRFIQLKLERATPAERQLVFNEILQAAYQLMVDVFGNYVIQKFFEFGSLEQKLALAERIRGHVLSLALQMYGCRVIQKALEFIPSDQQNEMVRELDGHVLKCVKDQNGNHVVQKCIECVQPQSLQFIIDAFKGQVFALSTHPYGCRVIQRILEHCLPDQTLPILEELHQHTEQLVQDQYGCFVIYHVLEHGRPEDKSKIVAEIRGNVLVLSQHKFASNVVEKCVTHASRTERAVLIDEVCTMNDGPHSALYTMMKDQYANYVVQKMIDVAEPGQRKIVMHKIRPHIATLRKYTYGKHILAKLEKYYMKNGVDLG
The method, boiled down: as §1

Assay [3] deals with T2, PUM1 PUF domain R6-AYQ (Homo sapiens, UniProt Q14671 828-1176, N1043A).
T2 sequence: T1 sequence with C216A, F217Y, Y220Q
Summed up: as §1

The target in assay [4] is PUM1 PUF domain R5-DFA (Homo sapiens, UniProt Q14671 828-1176, C1007D;R1008F;Q1011A). Summed up:
as §1

For assay [5], the target named is PUM1 PUF domain R7-RTL (Homo sapiens, UniProt Q14671 828-1176, S1079R;N1080T;E1083L). The method, boiled down:
as §1

The target in assay [6] is PUM1 PUF domain R7-RRA (Homo sapiens, UniProt Q14671 828-1176, S1079R;N1080R;E1083A). The method, boiled down:
as §1

Assay [7] concerns the target PUM1 PUF domain R1-CWR (Homo sapiens, UniProt Q14671 828-1176, S863C;R864W;Q867R). Summed up: as §1
Assay [8] concerns the target PUM1 PUF domain R3-RRR (Homo sapiens, UniProt Q14671 828-1176, C935R;Q939R). The method, boiled down:
as §1

Assay [9] addresses PUM1 PUF domain R8-HYP (Homo sapiens, UniProt Q14671 828-1176, N1122H;Q1126P). Summed up:
as §1

Numbering of substitutions follows the chain as printed.

PUM1 PUF domain R8-HYP, sequence (Q14671 828-1176 N1122H/Q1126P): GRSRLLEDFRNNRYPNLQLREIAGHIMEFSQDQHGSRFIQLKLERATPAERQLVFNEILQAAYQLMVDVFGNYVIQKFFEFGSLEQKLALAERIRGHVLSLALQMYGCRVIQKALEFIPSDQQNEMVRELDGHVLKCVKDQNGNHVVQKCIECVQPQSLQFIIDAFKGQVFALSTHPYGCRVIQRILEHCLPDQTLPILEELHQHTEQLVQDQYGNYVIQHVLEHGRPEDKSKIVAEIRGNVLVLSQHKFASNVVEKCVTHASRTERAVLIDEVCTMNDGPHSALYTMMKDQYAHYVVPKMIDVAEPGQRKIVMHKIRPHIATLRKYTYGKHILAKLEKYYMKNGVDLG
PUM1 PUF domain R3-RRR, sequence (Q14671 828-1176 C935R/Q939R): as the sequence (Q14671 828-1176 N1122H/Q1126P) above, with C108R, Q112R, H295N, P299Q counted along it

On to “GGCUAGAACUAGUGGAUCCCCCGGCGCCCGGCGGCUCGAGCCCGGGUAAGUGUAUAUAGUCUGCAUGCCGCCGGGCGCCAUGCCUGCAGGUCGACUCUAGAAAACAUG”, for which the binding signal in [1] is 2.79 log2 enrichment (interaction score). In the case of “GGCUAGAACUAGUGGAUCCCCCGGCGCCCGGCGGCUCGAGCCCGGGUAAGUGAAAAUAGUCUGCAUGCCGCCGGGCGCCAUGCCUGCAGGUCGACUCUAGAAAACAUG”, the binding signal in [2] is 1.54 log2 enrichment (interaction score); in [3], 4.26 log2 enrichment (interaction score). Turning to “GGCUAGAACUAGUGGAUCCCCCGGCGCCCGGCGGCUCGAGCCCGGGUAAGUGUAAAUAGUCUGCAUGCCGCCGGGCGCCAUGCCUGCAGGUCGACUCUAGAAAACAUG”, the binding signal in [2] is 2.39 log2 enrichment (interaction score); in assay [4] it was 4.36 log2 enrichment (interaction score). For “GGCUAGAACUAGUGGAUCCCCCGGCGCCCGGCGGCUCGAGCCCGGGUAAGUUUAAAUAGUCUGCAUGCCGCCGGGCGCCAUGCCUGCAGGUCGACUCUAGAAAACAUG”, the binding signal in assay [5] was 3.26 log2 enrichment (interaction score); in assay [6] it was 3.23 log2 enrichment (interaction score). For “GGCUAGAACUAGUGGAUCCCCCGGCGCCCGGCGGCUCGAGCCCGGGUAAGUGUAAAUGGUCUGCAUGCCGCCGGGCGCCAUGCCUGCAGGUCGACUCUAGAAAACAUG”, the binding signal in [7] was 1.23 log2 enrichment (interaction score). With “GGCUAGAACUAGUGGAUCCCCCGGCGCCCGGCGGCUCGAGCCCGGGUAAGUGUAAAUCGUCUGCAUGCCGCCGGGCGCCAUGCCUGCAGGUCGACUCUAGAAAACAUG”, the binding signal in assay [7] is 6.18 log2 enrichment (interaction score). Take “GGCUAGAACUAGUGGAUCCCCCGGCGCCCGGCGGCUCGAGCCCGGGUAAGUCUAAAUAGUCUGCAUGCCGCCGGGCGCCAUGCCUGCAGGUCGACUCUAGAAAACAUG”: in assay [6], the binding signal was 5.23 log2 enrichment (interaction score). In the case of “GGCUAGAACUAGUGGAUCCCCCGGCGCCCGGCGGCUCGAGCCCGGGUAAGUGUAAUUAGUCUGCAUGCCGCCGGGCGCCAUGCCUGCAGGUCGACUCUAGAAAACAUG”, the binding signal in [8] was 3.73 log2 enrichment (interaction score). As to “GGCUAGAACUAGUGGAUCCCCCGGCGCCCGGCGGCUCGAGCCCGGGUAAGGGUAAAUAGUCUGCAUGCCGCCGGGCGCCAUGCCUGCAGGUCGACUCUAGAAAACAUG”, the binding signal in assay [9] is 2.77 log2 enrichment (interaction score). For the sequence “GGCUAGAACUAGUGGAUCCCCCGGCGCCCGGCGGCUCGAGCCCGGGUAAGCGUAAAUAGUCUGCAUGCCGCCGGGCGCCAUGCCUGCAGGUCGACUCUAGAAAACAUG”, in assay [9], the binding signal is 5.46 log2 enrichment (interaction score).
